# A number with no mark means an inactive call. How the calls were made is not given here.
# Target: VTCN1, Q7Z7D3
# Sequence (Q7Z7D3 whole entry): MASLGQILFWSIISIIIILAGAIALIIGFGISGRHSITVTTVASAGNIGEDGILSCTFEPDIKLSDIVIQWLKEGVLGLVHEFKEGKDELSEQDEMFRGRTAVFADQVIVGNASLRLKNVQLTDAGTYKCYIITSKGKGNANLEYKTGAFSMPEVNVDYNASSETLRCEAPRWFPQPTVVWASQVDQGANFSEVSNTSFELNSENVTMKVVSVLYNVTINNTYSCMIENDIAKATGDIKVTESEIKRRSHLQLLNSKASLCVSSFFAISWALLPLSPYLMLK
row,Binder,binding in a display sort
1,d4r1_design_ppi_104_dldesign_0_cycle1_af2pred (protein) MSIEERLEELEKRLYEEIKKKAEEYLEELEKESEKLAKLDPSLAEEAKKKYEEAKELYKDPETVYLSKSHAEENLEEVKKKIKELES,not found
2,d3r1_design_ppi_891_dldesign_0_cycle1_af2pred (protein) AEEALKEEMVKKAKEVAEKAAKAGYPEEAKQAAKAGAAFAPEKGEEIKKYAEEEIKKAEKEKEEKKKKEKEKKE,not found
3,d3r1_design_ppi_859_dldesign_0_cycle1_af2pred (protein) ESELLKQVAEAVQQAVKAALKDPEEAKKVVEKALELDAEKAIEVAKSLAEAYKIAGNEEKAAAAKKVAELLEKLSKERK,not found
4,d3r1_design_ppi_728_dldesign_0_cycle0_af2pred (protein) SLKESVDKKVEKLKEEAKKLAKYDPELAKKAIEYAEKAKKAKTLEEAGKYANKASEYIEEAEKKAKEKKEEEAK,not found
5,d3r1_design_ppi_897_dldesign_0_cycle1_af2pred (protein) MEALKAVEEKMKEAIEYAKKAGDEELAKEAEKRRKALLAGAERAVEVAKKNPVAGASLAQAVIKSAELASEYFKELVEKKK,not found
6,d4r1_design_ppi_144_dldesign_0_cycle0_af2pred (protein) DEETKKAVEEAKKAAKEAEEIAKKYPELKPLAEQAKKAAKYAEKYAKENPIAAKNAMKATKAIAEEMKKLA,not found
7,d4r1_design_ppi_144_dldesign_0_cycle1_af2pred (protein) DEEVKKAAKEAKEAAKEAEKLAKKDKSLKPLAEQAKKAAKYAEYYTKINPTLALNAAKAAKKIYEEMKKLA,not found
8,d4r1_design_ppi_77_dldesign_0_cycle0_af2pred (protein) MKEKEEALKEAKKHLKEAEKLAEEAEKNGKGDELFSKLGKHLQEAAKYAEKNKENQEEINKELQKVAKKARDAILKVQKAR,not found
9,d3r1_design_ppi_985_dldesign_0_cycle1_af2pred (protein) EEAEKLLKEIKEKSEKAIKLAEEGKIEEAEKELQEALKIAQELAKKYPEAAPEAAKIVNKAATELEKKKEEQKKKLE,not found
10,d4r1_design_ppi_104_dldesign_0_cycle0_af2pred (protein) MSIEERLEELEKRLTEETKKEAEENLKRLEEVAKELAELDPELAPEAKKALEEAKKLFEDPEKIFEAAALARESLEEFEKRLKELKE,not found
11,d3r1_design_ppi_729_dldesign_0_cycle0_af2pred (protein) DEEKKAKEAAEEAIKAKEKLGTGKEVKKTADEAFAAAKKATPEQAKALYKKLLEWFKEEKAKAEAEIAAA,not found
12,d3r1_design_ppi_734_dldesign_0_cycle0_af2pred (protein) SSEEELKLLTGKNALEILPEILKEAEKLLKEAKKTGDKEKLKEAIKQAENAIAAAKAAAIVDPKKAEEYKKKAEKLKKEAEKLL,not found
13,d3r1_design_ppi_728_dldesign_0_cycle1_af2pred (protein) DIRENIKKLAKELKKEAEKLSEYDPELAKKAIEYAKKAEAAKTAEEAAKYATKAAEYVEKAEELAKKKKEELEK,not found
14,d3r1_design_ppi_897_dldesign_0_cycle0_af2pred (protein) MEAKEKVKKLTEEAIKYAEEAGDKETAEEAKKGGEALLAGAKEAEELAKKNPVAGASLQEAVIKSAELFAKSIKEEVEKKK,not found
15,d3r1_design_ppi_851_dldesign_0_cycle0_af2pred (protein) DEVKKLLEEAKKLAEKAEELAKKGGSVEEVEKAAEKAQEAAVKAIKLAAKTEDGEKLTKEAGKYAQKATQAAAEAKEKAKKEA,not found
16,d4r1_design_ppi_77_dldesign_0_cycle1_af2pred (protein) MKEEEKALEKANEYIEKAEELAKKALENGEGDEVFSEAGKLLEKAVEEAEKNKENREEILKRVQEVRDLLREAVLKRLKAE,not found
17,d4r1_design_ppi_33_dldesign_0_cycle0_af2pred (protein) SEEEEKNAENLKKAAEELEKIAEEGIKKGASVEEIKKKLEEKGKEFAKKYPKNAKSYLELAKIVAKEAEKKLK,not found
18,d3r1_design_ppi_994_dldesign_0_cycle0_af2pred (protein) MEELEKVAKKILKEAKKRAEEAAKKGAESENGEEVFTKGLQETLEKASEEAEKAGLPDELAVKVLKEIVKYGNEVKKAALAARA,not found
19,d3r1_design_ppi_981_dldesign_0_cycle1_af2pred (protein) MEEFAKEMEKWSEEAAKKYEEAKELAKKDPKEGVKVLEEAIKELEEKAKEYEKKGPYGKNIAKALNWLAKKFKELKKKIEAS,not found

# Source: publication PMC13494018
